Measured values reported in PubChem BioAssay (EPA / NIEHS).
Calls of active or inactive are those of the source. Rule for the calls: active = hit-call score of the fitted dose curve at least 0.9, where 1 is the maximum; inactive = score below 0.9.

Read-out: MYC, MYC (gene 4609)
Experiment: LTEA_HepaRG_MYC: Life Technologies and Expression Analysis (LTEA) Assay for MYC using HepaRG (AID 2283518)
Details: mRNA level, 48 h; actives raise or lower the signal
Experimental: LTEA_HepaRG is a cell based, multiplexed-readout assay that uses HepaRG, a human liver cell line, with measurements taken at 48 hours after chemical dosing on a 96-well plate.LTEA_HepaRG_MYC is one of 102 assay component(s) measured in the LTEA HepaRG cell culture assay. It is a marker of Cell proliferation, survival, death.Data from the assay component LTEA_HepaRG_MYC was analyzed into 1 endpoint. This assay endpoint, LTEA_HepaRG_MYC, was analyzed with bidirectional fitting relative to DMSO as the negative control and baseline of activity. Using a type of inducible reporter, measures of mRNA induction for gain or loss-of-signal activity can be used to understand regulation of transcription factor activity. To generalize the intended target to other relatable targets, this assay endpoint is annotated to the dna binding intended target family, where the subfamily is basic helix-loop-helix leucine zipper.
A total of 1060 chemcials from the ToxCast library were tested in eight-point concentration-response experiments. Cell culture and cytotoxicity assays were conducted at Thermo Fisher Scientific's Custom Services facility (Madison, WI). A single lot of human HepaRG cells (Thermo Fisher Scientific, Frederick, MD) was used for the cell culture experiments. 96-well format collagen type I coated plates of human HepaRG cells were prepared using established methods. Briefly, cryopreserved HepaRG cells were thawed, plated at a density of approximately 100,000 cells/well in HepaRG Thaw, Plate, and General Purpose media (HPRG770, Thermo Fisher Scientific), and incubated for 48 hours. 0.5% DMSO was selected as vehicle control to balance the requisite need of DMSO in HepaRG cultures to maintain differentiation (for example, baseline metabolism, proportions of hepatocytes vs. cholangiocytes), while enabling further hepatic receptor pathway activation (for example, PXR and CAR) in response to chemical exposure. 48 hours after plating, the culture medium was replaced with HepaRG Serum-Free Incudtion Media. Cells were exposed to each test chemical in duplicate and maintained in CO2 incubators for another 48 hours. Chemical plates were thawed to room temperature and 200x concentrations of treatment groups were prepared. 8-point conentration-reponse curves were made with the highest exposure at 100 uM, followed by half-log dilutions, all in 0.5% DMSO. Each test plate contained variouse controls, induction positive controls (1mM phenobarbital), cytotoxicity positive controls ([…] aflatoxin B1), vehicle controls (0.5% DMSO), and total lysis controls (0.5% DMSO). Cell morphology images were taken using an Essen IncuCyte FLR automated microscope, with six 96-well plates imaged in about 24 minutes. Images were captured and exported and JPEG files. Spent culture media was transfered to black-well plates for the LDH assay, and remaining media was sorted at -80 C for later use. Cells were treated with RLT buffer and frozen until shipped for gene expression analysis. Total RNA was isolated from the cell suspension in 75 uL of Buffer RLT (Qiagen, Germantown, MD 20874) by Quintiles/Expression Analysis (Durham, NC) using a custom isolation procedure. Total RNA from each plate well was transferred to a preamplification plate. Fluidigm's 96.96 Dynamic ArrayTM (Fluidigm, Amsterdam, the Netherlands) technology was used for gene expression analyses by quantitative reverse transcription polymerase chain reaction (qRT-PCR, performed by Quintiles/Expression Analysis, Durham, NC)89. Standard TaqManTM Assays (Applied Biosystems/ThermoFisher Scientific, Foster City, CA) were used to assess the expression of 93 genes selected based on their selectivity and sensitivity to important hepatic receptors known to be modulated by environmental chemicals; importance in human hepatocyte functionality; and hepatotoxicity. […]

SMILES | outcome | AC50
C1CCC(SSC2CCCCC2)CC1 | inactive | –
Cc1ccc(N(C)C)cc1 | inactive | –
COCCOCCOC | – | 0.966 µM (active)
O=c1c(O)c(-c2ccc(O)c(O)c2)oc2cc(O)cc(O)c12 | inactive | –
COC(=O)c1ccc(O)cc1 | inactive | –
CCCCCCCCCCCCCCCC | inactive | –
Nc1nc(N)c2nc(CNc3ccc(C(=O)N[C@@H](CCC(=O)O)C(=O)O)cc3)cnc2n1 | inactive | –
CCCCCCCCCCCC(=O)OC | inactive | –
C=CCc1ccc(O)c(OC)c1 | inactive | –
CCCCc1ccc2c(n1)[C@@H](c1ccc(OC)cc1C[C@H](C)C(=O)O)[C@H](C(=O)O)[C@H]2c1ccc2c(c1)OCO2 | inactive | –
CCCCC(CC)COC(=O)CC(C(=O)OCC(CC)CCCC)S(=O)(=O)O (stereo not given) | – | 85 µM (active)
CC1=C(/C=C/C(C)=C/C=C/C(C)=C/CO)C(C)(C)CCC1 | inactive | –
CCOC(=O)CCC(=O)OCC | inactive | –
CCCCCCOCCO | inactive | –
CCNc1cccc(C)c1 | inactive | –
CCCCCC(=O)O | inactive | –
Nc1ccccc1N | – | 7.08 µM (active)
CCCCCCCCCCCCCCCCCC(=O)O | inactive | –
COc1ccc(C)cc1N | inactive | –
C[Si]1(C)O[Si](C)(C)O[Si](C)(C)O[Si](C)(C)O1 | inactive | –

SMILES | outcome | AC50
CC(C)(C)c1cc(O)c(C(C)(C)C)cc1O | inactive | –
CC(=O)OC/C=C(\C)CCC=C(C)C | inactive | –
CC(C)c1ccc(C(=O)N=C(N)N)cc1S(C)(=O)=O | – | 0.343 µM (active)
Oc1ccc2c(c1)OC[C@@H](N1CCC(O)(c3ccc(F)cc3)CC1)[C@H]2O | inactive | –
Cc1nc(C)nc(N2C[C@@H](C)N(c3ccnc([C@@H](C)O)n3)[C@@H](C)C2)n1 | inactive | –
COc1ccc2c(c1)c(CC(=O)O)c(C)n2C(=O)c1ccc(Cl)cc1 | inactive | –
Cc1ccccc1Cl | inactive | –
FC(F)(F)C(F)(F)C(F)(F)C(F)(F)C(F)(F)C(F)(F)CCI | inactive | –
Cc1cc(NC(=O)C(=O)O)cc(C)c1Oc1ccc(O)c2c1CCC2 | inactive | –
O=C(O)CCCCC(=O)O | inactive | –
CC=Cc1ccc(O)c(OC)c1 | inactive | –
CC(=O)C(C)=CC1C(C)=CCCC1(C)C (stereo not given) | inactive | –
CCCCN(CCCC)CCCC | inactive | –
COc1cc(S(=O)(=O)O)c(C)cc1N=Nc1c(O)ccc2cc(S(=O)(=O)O)ccc12 | inactive | –
NS(=O)(=O)c1cc2c(cc1Cl)NCNS2(=O)=O | inactive | –
NCC1(Cc2noc(=O)[nH]2)CCCCC1 | inactive | –
Cc1cccc([N+](=O)[O-])c1C | inactive | –
CNC(=O)[C@H]1O[C@@H](n2cnc3c(NCc4cc(Cl)ccc4OCc4cc(C)no4)ncnc32)[C@H](O)[C@@H]1N | inactive | –
Cc1ccc(C)c(O)c1C | inactive | –
COc1ccc(S(=O)(=O)N2C(=O)[C@@](c3ccccc3OC)(N3C[C@H](O)C[C@H]3C(=O)N(C)C)c3cc(Cl)ccc32)c(OC)c1 | – | 76.5 µM (active)
